Data as given in PubChem BioAssay AID1117267 (The Scripps Research Institute Molecular Screening Center, 2014).
Out of some 92,000 compounds screened, about 1,200 (1.3%) were called active.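 How the source made its calls: active means activation above the mean of all tested compounds plus 3 SD (cut at about 9.5% in these data); inactive means the rest.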 The full list was thinned out, with actives kept by preference.

Experiment: TTR transcription activators in neuroblastoma reporter cells, primary screen, cell-based, luminescence, SH-SY5Y, TTR promoter Gaussia luciferase (AID 1117267);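 further: cells exposed to compounds for one day before reading; 0% = median of all test compound wells on the plate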
Conditions: at 16.7 µM, active compounds read high, 100% = recombinant luciferase protein wells

| Structure (SMILES) | activation |
| --- | --- |
| CC1CCN(S(=O)(=O)c2ccc(S(=O)(=O)NCc3cccnc3)cc2)CC1 | 1.06% (inactive) |
| Nc1nc(SCC(=O)Nc2ccc(Cl)c([N+](=O)[O-])c2)n[nH]1 | 9.76% (active) |
| O=C1CN(C(=O)COc2c(Cl)cccc2Cl)c2ccccc2N1 | -1.21% (inactive) |
| CCOC(=O)c1c(-c2ccccc2)oc2ccc(OCC(=O)NN)cc12 | 3.27% (inactive) |
| O=C1NC(=Nc2ccc(Cl)cc2)SC1Cc1cccc(Cl)c1Cl (centres undefined) | -2.63% (inactive) |
| CC(NC(=O)CCCC1CCCCC1)c1ccc(S(N)(=O)=O)cc1 (centres undefined) | -0.93% (inactive) |
| CCOC(=O)c1c(C)c(C(=O)NCCc2ccc(S(N)(=O)=O)cc2)c(C)n1CC | -1.43% (inactive) |
| Cc1noc(C)c1S(=O)(=O)NCCc1ccc(S(N)(=O)=O)cc1 | 13.7% (active) |
| O=C(COC(=O)c1ccc2ncsc2c1)Nc1ccc(Cl)cc1 | 1.52% (inactive) |
| Cc1ccc(C(=O)COC(=O)CCCC(=O)NC2CCCCC2)cc1[N+](=O)[O-] | -0.69% (inactive) |
| Cc1cc(C)n2ncc(C(=O)Nc3ccc4c(c3)OCCO4)c2n1 | 2.76% (inactive) |
| Cc1cccc(C)c1NC(=O)CN1C(=O)C(C)Oc2ccccc21 (centres undefined) | 15.3% (active) |
| COc1ccc(Cn2cc(COC(=O)N(C)Cc3ccccc3)nn2)cc1 | 0.33% (inactive) |
| O=C(CCC(=O)c1cccs1)Nc1nc2ccccc2s1 | 0.06% (inactive) |
| O=C(CS(=O)(=O)c1ccccc1)Nc1ccc(S(=O)(=O)Nc2ccccn2)cc1 | 11.2% (active) |
| CCOc1ccccc1NC(=O)COc1ccc(S(=O)(=O)N2CCCC2)cc1 | 15.6% (active) |
| COc1cccc(C2CC(c3cccs3)=NN2C(=O)CSC2=NCCS2)c1OC (centres undefined) | -2.03% (inactive) |
| COc1ccccc1C(=O)NC(=S)Nc1ccccc1N1CCCCC1 | 1.44% (inactive) |
| C[C@H](NC(=O)C1CCN(S(=O)(=O)c2ccccc2)CC1)C(=O)NCc1ccccc1 | 10.2% (active) |
| O=C(CSc1nc2cccc(F)c2c(=O)n1-c1ccccc1)Nc1ccc2c(c1)CCC2 | -1.17% (inactive) |
| O=C(CCC(=O)c1cccs1)NC1CCCCCC1 | -2.1% (inactive) |
| COC(=O)[C@]12C[C@H](CC(=O)NCc3cccc4ccccc34)C(=O)N(CCc3ccc(OC)c(OC)c3)C1=C[C@H](C1CCCC1)O[C@@H]2C | -1.86% (inactive) |

| Structure (SMILES) | activation |
| --- | --- |
| O=C(O)CSc1nccc2ccccc12 | -2.92% (inactive) |
| CCOC(=O)Cc1csc(NC(=O)COc2ccc3c(C)cc(=O)oc3c2)n1 | -0.4% (inactive) |
| CCCCCCNS(=O)(=O)c1ccccc1Br | -0.76% (inactive) |
| Cc1cccc(OCCCC(=O)Nc2ccc(S(=O)(=O)N3CCCC3)cc2)c1 | -3.27% (inactive) |
| CCCOC1CCCN(Cc2cn(C)nc2-c2ccccc2F)C1 (centres undefined) | 0.85% (inactive) |
| CCOc1c(OC)cccc1C(=O)NCC1(c2ccccc2)CCCC1 | -2% (inactive) |
| COc1ccc(S(=O)(=O)Nc2ccc(S(=O)(=O)N3CCCCC3)cc2)cc1OC | -1.7% (inactive) |
| COc1ccccc1/C=N/Nc1nc(C)c(C(C)=O)s1 | 0.48% (inactive) |
| O=c1[nH]cccc1-c1nc2ccccc2n1Cc1ccc(Cl)cc1 | 1.33% (inactive) |
| Cc1cccc(C(=O)OC(C)CN2CCCC2)c1 (centres undefined) | 2.07% (inactive) |
| O=C(CCC(=O)c1cccs1)NCc1ccccc1 | 9.7% (active) |
| CCOC(=O)[C@H]1[C@H]2COc3ccc(OC)cc3[C@@H]2N2C(=O)c3ccc(F)cc3NC(=O)[C@@]12C | 1.68% (inactive) |
| Cn1cc(CN2CCC(C(O)CCc3ccccc3)CC2)c(-c2ccccc2F)n1 (centres undefined) | -1.93% (inactive) |
| COc1cc(N2C(=O)CC3(CCCC3)CC2=O)cc(OC)c1OC | 11.7% (active) |
| CC(=O)NC1(c2ccc(F)cc2)CCN(C(=O)c2c(F)cccc2F)CC1 | 0.91% (inactive) |
| Cc1ccc(C(=O)Nc2c(C#N)c(C)c(C)n2Cc2ccccc2)cc1 | 0.67% (inactive) |
| Cn1c(=O)c2c(ncn2CC(=O)N2CCN(c3ccccc3)CC2)n(C)c1=O | 3.74% (inactive) |
| COc1cc2c(cc1CNC[C@H]1O[C@@H](n3cnc(C(N)=O)n3)[C@H](O)[C@@H]1O)OCO2 | 1.81% (inactive) |
| O=C(CN1CCOCC1)Nc1c(Cl)cc(Cl)cc1Cl | -1.15% (inactive) |
| Cc1ccc(NC(=S)NCc2ccccc2Cl)c(C)c1 | 0.72% (inactive) |
| CCOCCn1c(-c2ccccc2)nc2ccccc21 | 0.16% (inactive) |
| CCN([C@H](CO)C(C)C)S(=O)(=O)c1ccccc1Br | 3.03% (inactive) |
